Measurements reported in PubChem BioAssay (NCI).
This is part of a sample that, as a whole, favours compounds with a hit. Of some 83,000 tested, about 20% had one in any assay.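 In brief: 96-well plates, 48 h treatment, single concentration, percent growth endpoint.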 Values without a mark were called inactive. The source made the active and inactive calls.

tested on: HCC-2998 colon; assay: NCI-60 one-dose screen, 48 h (100 = growth as untreated, 0 = no growth, -100 = all killed); conditions: 10 µM unless noted
Protocol: Growth inhibition of the HCC-2998 human tumor cell line is measured as a screen for anti-cancer activity. Cells are grown in 96 well plates and exposed to the test compound for 48 hours. Compounds are tested at a single concentration, which is 10^-5 M for most compounds. The reported endpoint is percent growth (GI% or GIPRCNT), where numbers from 0 - 100% represent growth inhibition, and numbers from -100% - 0 represent cell death. For example, a value of 40 represents 60% growth inhibition. A value of 0 means no net growth occurred over the course of the experiment. A value of -40 indicates 40% of cells at the beginning of the experiment died by the end of the experiment. A value of -100 means all cells are dead at the end of the experiment.
NCI-60 Human Tumor Cell Lines Screen was performed using the standard one-dose NCI protocol, which is described in more detail at https://dtp.cancer.gov/discovery_development/nci-60/default.htm.
Compounds with GIPRCNT values below 10 were considered active. Activity score was based on GIPRCNT using the following formula: […]
Score is 0 for GIPRCNT values of 100 or above, 50 for GIPRCNT values of 0, and 100 for GIPRCNT values of -100.

SMILES	growth
N#Cc1c(Nc2ccccc2)nn2cc(-c3nc4ccccc4s3)c(N)nc12	88%
Cc1cc(C)n(Nc2nc3ccccc3[nH]c2=O)c(=O)c1C#N	103%
Clc1ccc(N2N=C(c3cccc(Nc4ccncc4)c3)CC2c2ccc(Br)cc2)cc1 (stereo not given)	-67.7% (active)
O=C1Nc2c(ccc(Cl)c2Cl)/C1=C/c1ccc([N+](=O)[O-])cc1	108%
CCOC(=O)c1cnc2c(cnn2CC)c1NN=C(C)C	94.9%
CCCCCCCCN1C(=O)/C(=c2\sc3n(c2=O)C2C(NN=3)N(CC)C(=O)N2CC)c2ccccc21 (stereo not given)	103%
C#CCn1cc(C=C2C(=O)NC(=S)NC2=O)c2cc(Cl)ccc21	-4.98% (active)
O=C(N/N=C/c1ccc(O)c(O)c1)c1sc2ccccc2c1Cl	96.5%
Cc1ccc(C(=O)Nc2ccccc2C(=O)N/N=C(\c2ccccc2)c2ccccn2)cc1	29.7%
CC(=O)c1c(-c2ccc(OC(F)(F)F)cc2)nc2ccccn12	105%
CCCCc1ccc(Nc2nnc(SCC(=O)NC(=O)NCC)s2)cc1	105%
CN(C)c1ccc(-c2c(C#N)c(N)n3nc(N)c(C#N)c3c2C#N)cc1	83.6%
CC[C@H](C)[C@@H]1NC(=O)[C@H](Cc2ccc(O)cc2)N(C)C(=O)[C@H](Cc2ccccc2)NC(=O)CN(C)C(=O)[C@@H]2CCCN2C(=O)[C@@H](Cc2ccccc2)N(C)C(=O)[C@H](CC(C)C)NC1=O	-23.9% (active)
CN(Cc1ccccc1)c1nc(Cl)c(C2CC(c3ccc(Cl)cc3)=Cc3[nH][nH]c(=O)c32)s1 (stereo not given)	104%
S=c1[nH]cccc1-c1nnc2n1Nc1nc3ccccc3cc1CS2	98.5%
Cc1cccc(Oc2ccc(Nc3ncnc4ccc(NC(=O)CN(C)C)cc34)cc2Cl)c1	13.3%
Cc1cc(C)c(C=O)c(C)c1	108%
O=C1Nc2c(ccc(Cl)c2Cl)/C1=C/c1ccc(O)cc1	80.5%
Clc1cc(Cl)cc(N2N=C(c3cccc(Nc4ccncc4)c3)CC2c2ccc3c(c2)OCO3)c1 (stereo not given)	-40.8% (active)
COc1ccccc1C(C[N+](=O)[O-])c1c(-c2ccccc2)[nH]c2cc(C)ccc12 (stereo not given)	93.6%

SMILES	growth
O=S(=O)(c1ccccc1)N1CCCc2ccccc21	103%
CCOC(=O)c1ccc(Nc2ccnc(SCC(=O)c3ccc(C#N)cc3)n2)cc1	103%
CCNNC(=O)[C@@H]1[C@H](c2cc(OC)c(OC)c(OC)c2)c2cc3c(cc2[C@H](O)[C@H]1CO)OCO3	6.02% (active)
Clc1ccc(C2CC(c3cccc(Nc4ccncc4)c3)=NN2c2ccccc2)cc1 (stereo not given)	-31.5% (active)
COc1ccc(-c2c[nH]c(C(=O)O)c2-c2cc(OC)c3c(c2OC)OCO3)cc1	100%
CCCOc1nc(SCCC)nc2c1cnn2-c1ccccc1	99.6%
COc1cc(/C=C2\C(=O)N(Cc3ccc(Cl)cc3)c3ccccc32)cc(OC)c1OC	-28.5% (active)
COc1ccc(C(=O)c2cc3c(N)c(C(=O)Nc4cccc(Cl)c4C)sc3nc2C)cc1	17.1%
CCN(CC)CCOC(COc1cc(C)cc(C)c1)COc1cc(C)cc(C)c1	16.8%
Cc1nn(-c2ccccc2)c(N2CCOCC2)c1/C=N/N=c1\sc2ccccc2n1C	106%
COc1cc(CNC(=O)CCCCC[P+](c2ccccc2)(c2ccccc2)c2ccccc2)c(OC)c2c1OCO2	57.6%
CC(=O)Nc1ccc(S(=O)(=O)NC2CCCCC2)cc1	102%
C#Cc1cccc(NC(=O)Nc2cccc(N=C=S)c2)c1	105% [8.25 µM]
CCCCOc1ccc(/C=N/Nc2cc(C)nc3ccc(Cl)cc23)cc1	-71.1% (active)
COc1ccc(C(=O)/C=C/c2c(OC)cc(OC)cc2OC)c(OC)c1	41.7%
CN(C)C(C(N)=O)c1ccc(Cl)cc1 (stereo not given)	102%
COc1nccnn1	110%
Cc1ccc(O)c(C(=O)O)c1	110%
CNC(=O)NCC1OC(n2cnc3c(NC(=O)Nc4ccccc4)ncnc32)C(O[Si](C)(C)C(C)(C)C)C1O[Si](C)(C)C(C)(C)C (stereo not given)	-1.37% (active)
CCN1C(=O)/C(=c2\sc3n(c2=O)NC2C(N=3)N(CC)C(=O)N2CC)c2ccccc21 (stereo not given)	58.9%
